In the supplement of paper PMC10981050:
Several values for one entry are separate records, joined by “and”; a condition that tells them apart may be missing. Equal entries are not always repeated.

Experiments:
Assay in all cases: cell viability relative to vehicle control; higher = less cytotoxic
Details in all cases: 10 µM
K562 = tested on: K562
Summary of the method: (§1)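 CRISPR-edited SRSF2 P95 mutant and isogenic wild-type clones of four leukaemia lines were screened against Selleck bioactive, kinase and epigenetic probe libraries, with identity-inconsistent compounds removed. Compounds were acoustically dispensed into 384-well plates at a single 10 µM dose, with 2000 cells in 50 µL medium per well. After 48 h, supernatant was removed and CellTiter-Glo luminescence was read. Viability was expressed as percent of the on-plate DMSO vehicle control, analysed in Genedata Screener.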

MARIMO = tested on: MARIMO
Summary of the method: as §1

MOLM14 = tested on: MOLM14
Summary of the method: as §1

OCI-AML2 = tested on: OCI-AML2
Summary of the method: as §1

SMILES	cell viability (K562; SRSF2 genotype: SRSF2 P95H/wt)	cell viability (K562; SRSF2 genotype: SRSF2 wt/wt) [%]	cell viability (MARIMO; SRSF2 genotype: SRSF2 P95H/wt) [%]	cell viability (MARIMO; SRSF2 genotype: SRSF2 wt/wt) [%]	cell viability (MOLM14; SRSF2 genotype: SRSF2 P95H/wt) [%]	cell viability (MOLM14; SRSF2 genotype: SRSF2 wt/wt) [%]	cell viability (OCI-AML2; SRSF2 genotype: P95H/wt) [%]	cell viability (OCI-AML2; SRSF2 genotype: wt/wt) [%]
COc1ccc2ccc(=O)oc2c1CC=C(C)C [Osthole (Osthol)]	97.5% and 91.7%	90.1	94.2	93.2	88.7	94.3	93.2	95.5
COc1cc2nccc(Oc3ccc(NC(=O)C4(C(=O)Nc5ccc(F)cc5)CC4)cc3)c2cc1OC [Cabozantinib malate]	21% and 29.7%	23.6	67.3	87.3	6.23	7.8	23.3	27.8
Cc1ccc(-n2[nH]c(C)c(N=Nc3cccc(-c4cccc(C(=O)O)c4)c3O)c2=O)cc1C [Eltrombopag olamine]	76% and 80.3%	69.3	54.9	69	75.4	68.5	66.3	60.3
O=C(NCCCn1ccnc1)c1cc(-c2ccco2)on1	87.3% and 91.7%	87.1	68.9	79.4	45.7	44.4	77.2	72.6
COc1cccc(Nc2c(C(N)=O)cnc3c(C)cc(S(=O)(=O)c4cccc(C(=O)N(C)C)c4)cc23)c1	109% and 106%	108	93.5	101	108	103	111	98.2
OC[C@H]1O[C@H](OC[C@H]2O[C@H](O[C@]3(CO)O[C@H](CO)[C@@H](O)[C@@H]3O)[C@H](O)[C@@H](O)[C@@H]2O)[C@H](O)[C@@H](O)[C@H]1O [Raffinose]	97.9% and 96.4%	95.4	97.2	103	103	98.1	94.5	98.6
CCc1c(O)cc(O)c(C(=O)c2ccc(OCCN3CCOCC3)c(OC)c2)c1CC(=O)N(CCOC)CCOC	20.4% and 29.7%	25.7	29.3	25.4	2.57	2.85	19.3	21.8
CS(=O)(=O)N1CCN(Cc2cc3nc(-c4cccc5[nH]ncc45)nc(N4CCOCC4)c3s2)CC1 [Pictilisib (GDC-0941)]	88.3% and 97.1%	94.5	64.3	57.8	55.9	64.6	48.5	55
C[C@H]1COC2(CCN(c3nc(=O)c4cc(C(F)(F)F)cc([N+](=O)[O-])c4s3)CC2)O1 (racemic) [BTZ043 racemate]	88.3% and 84.3%	84.1	82.4	86.7	87	85.3	91.7	86.9
CC1(C)CC[C@]2(C(=O)O)[C@H](O)C[C@]3(C)C(=CC[C@@H]4[C@@]5(C)CC[C@H](O)[C@@](C)(C=O)[C@@H]5CC[C@]43C)[C@@H]2C1 [Quillaic acid]	96.1% and 95.3%	82.9	95	104	84.6	91.7	98.9	96.8
CCc1cnn2c(NCc3ccc[n+]([O-])c3)cc(N3CCCC[C@H]3CCO)nc12	8.67% and 18.9%	13.1	10.8	4.43	2.65	0.52	5.12	17.9
Cc1c(Cl)cccc1Nc1ccccc1C(=O)O [Tolfenamic acid]	103% and 101%	101	107	102	99.8	102	106	106
OC[C@@H](O)CN1CCN(c2ccccc2)CC1 [Levodropropizine]	90.9% and 91%	83.9	85.1	96.5	92.5	91.6	94.5	96
CCN(CC)c1ccc2cc(-c3nc4ccccc4s3)c(=O)oc2c1 [Coumarin 6]	106% and 105%	102	106	112	108	107	101	108
C/C=C(\C)C(=O)OC1c2c(ccc3ccc(=O)oc23)OC(C)(C)C1OC(=O)/C(C)=C/C (stereo not drawn) [Paeruptorin B]	92.7% and 97.1%	89.7	86.9	96.3	89.7	92.3	93.8	103
CCOC(=O)n1ccn(C)c1=S [Carbimazole]	107% and 106%	113	110	103	103	111	108	97.4
O=C(Nc1ccccc1)c1cc([N+](=O)[O-])ccc1Cl	91.7% and 96.2%	81.4	86.8	90.8	89.3	101	90.1	91.8
C=CCc1ccc(OC(C)=O)c(OC)c1 [Eugenyl acetate]	85.8% and 88%	86	89.7	90.4	93.2	90.1	91.1	91.6
O=C(NCC1(c2nc(-c3ccccc3)cs2)CCOCC1)c1cccc(-c2noc(C(F)(F)F)n2)c1	82.1% and 90.7%	86.5	86.5	85.5	87.9	97.8	75.7	79.3
C=C1C(=O)O[C@H]2[C@H]1CC/C(C)=C/CC[C@@]1(C)O[C@@H]21 [Parthenolide ((-)-Parthenolide)]	18.9% and 9.99%	26.7	8.78	8.07	1.59	0.67	0.71	0.34
CCCCCCNC(=O)Nc1ccc(S(=O)(=O)Nc2ccc(CCNC[C@H](O)COc3ccc(O)cc3)cc2)cc1	72.8% and 83.3%	82.8	89.2	91.4	75.5	75.4	74.2	71
